# From PubChem BioAssay AID1851 (National Center for Advancing Translational Sciences (NCATS), 2009)
# About 5,100 (32%) of roughly 16,000 compounds were called active. Inconclusive results (about 25%) are left out. The call rests on the fitted dose curve; in most records, active means well fitted curve in the direction sought with a large enough effect; inconclusive means small, poorly fitted or top-dose-only effect, or effect the other way; inactive means no such curve, though single readings can be large or run the other way. The list shows a part of the results.
# Biological target: Cytochrome P450 3A4 (Homo sapiens) (UniProt P08684)
# Sequence (P08684 whole entry, looked up): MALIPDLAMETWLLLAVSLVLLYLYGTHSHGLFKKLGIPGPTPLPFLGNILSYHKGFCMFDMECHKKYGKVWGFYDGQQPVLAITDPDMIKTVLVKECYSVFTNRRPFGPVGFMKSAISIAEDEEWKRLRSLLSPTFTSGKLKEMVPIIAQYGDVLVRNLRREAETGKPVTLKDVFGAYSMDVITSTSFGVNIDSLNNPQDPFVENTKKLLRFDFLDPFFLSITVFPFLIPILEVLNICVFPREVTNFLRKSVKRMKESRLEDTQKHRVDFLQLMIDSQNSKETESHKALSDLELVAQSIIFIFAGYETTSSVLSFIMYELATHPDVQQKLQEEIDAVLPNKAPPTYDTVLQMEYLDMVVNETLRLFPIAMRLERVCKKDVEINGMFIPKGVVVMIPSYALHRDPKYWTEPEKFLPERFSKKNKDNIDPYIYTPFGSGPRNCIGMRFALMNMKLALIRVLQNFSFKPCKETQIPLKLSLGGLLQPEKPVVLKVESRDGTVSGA
# Experiment: Cytochrome panel assay with activity outcomes
# Conditions: recombinant CYP, pro-luciferin dealkylation, luminescence, p450-cyp3a4; series mostly up to 57.1 µM; activity, negative = inhibition: at the top concentration
# On the % scale 0 is the no-effect control and ±100 the full control effect.
SMILES,AC50,"activity, negative = inhibition"
COC(=O)C/C=C\[C@@H](C)[C@@H](/C=N\O[C@@H](C)c1cn([C@H]2COC[C@H]2O)nn1)NS(=O)(=O)c1ccc(C)cc1,3.98 µM (active),–
Cc1ccc2[nH]c(=O)c(NC(N)=S)nc2c1,–,-26.7% (inactive)
COc1ccc(CNc2cc(-c3cccc(NS(C)(=O)=O)c3)ncn2)c(OC)c1,2.51 µM (active),–
Cn1c(=O)c2[nH]c(CSCc3ccccc3)nc2n(C)c1=O,–,-25% [at 11.4 µM] (inactive)
COc1ncc2nc(C)c(=O)n(CCC#N)c2n1,–,-17.2% (inactive)
CC(C)NC[C@@H](O)c1ccc(O)c2ncccc12,–,-1.42% [at 11.4 µM] (inactive)
C[C@@H]1C[C@H](OC(=O)[C@@H](O)c2ccccc2)CC(C)(C)N1C,–,-14.4% [at 25.6 µM] (inactive)
CC1(C)C2([N+](=O)[O-])CN3CC1([N+](=O)[O-])CN(C2)C3c1ccccc1 (stereo unspecified),–,0.512% [at 2.29 µM] (inactive)
N#[N+]c1ccc(Nc2ccccc2)cc1,–,-10.9% [at 11.4 µM] (inactive)
CN(C)c1ncc2nc(-c3ccc(Cl)cc3)c(=O)n(C)c2n1,–,5.8% (inactive)
NC(=O)C1=CN([C@@H]2O[C@@H](COP(=O)(O)OP(=O)(O)OC[C@@H]3O[C@H](n4cnc5c(N)ncnc54)[C@@H](OP(=O)(O)O)[C@@H]3O)[C@H](O)[C@@H]2O)C=CC1,–,0.506% (inactive)
O=[N+]([O-])c1ccccc1/C=N/n1c(COc2ccccc2)n[nH]c1=S,5.01 µM (active),–
CCC(C)(C(=O)NC1CCCC1)N(Cc1ccco1)C(=O)c1ccccn1 (stereo unspecified),8.91 µM (active),–
CCn1c(SCC(=O)NC2CCCCC2)nc2c(c1=O)SC(C)C2 (stereo unspecified),15.8 µM (active),–
CC(=O)Nc1ccc(NC(=O)CC2Nc3cccc4cccc(c34)NC2=O)cc1 (stereo unspecified),10 µM (active),–
COC(=O)C(C)(C(=O)OC)c1ccc([N+](=O)[O-])cn1,–,-3.67% (inactive)
Nc1[nH]c(=S)[nH]c(=O)c1N=Nc1c(Br)cc(S(N)(=O)=O)cc1Br,–,-21% [at 11.4 µM] (inactive)
O=C(O)c1c[nH]c2c(ccc3[nH]cc(C(=O)O)c(=O)c32)c1=O,–,-16.3% [at 11.4 µM] (inactive)
CC(=O)OC[C@@H]1O[C@@H](O/N=C2/C[C@@H](O)[C@@H](O)[C@@H]3[C@@H]4C(=O)N(Cc5ccccc5)C(=O)[C@H]4CC[C@@H]23)[C@H](OC(C)=O)[C@H](OC(C)=O)[C@@H]1OC(C)=O,–,-27.9% [at 11.4 µM] (inactive)
O=C(O)C1C2C=CC3(CN(Cc4ccccn4)C(=O)C13)O2 (stereo unspecified),–,-6.39% (inactive)
CC1=C(C(=O)Nc2cccnc2)C(c2cccnc2)n2nc(-c3cccs3)nc2N1 (stereo unspecified),14.1 µM (active),–
COCCn1c(C)cc(C2=NNC(=Nc3ccc(F)cc3)SC2)c1C,–,15.3% [at 11.4 µM] (inactive)
CC(C)C(NC(=O)OCc1ccccc1)C(=O)O (stereo unspecified),–,2.93% (inactive)
Cc1cccc(NC(=S)NC(=O)c2cc(-c3ccccc3)nc3ccccc23)c1,–,-27.7% [at 11.4 µM] (inactive)

SMILES,AC50,"activity, negative = inhibition"
CC(C)(CNC(=O)c1ccc([N+](=O)[O-])c(Cl)c1)CNC(=O)c1ccc([N+](=O)[O-])c(Cl)c1,8.91 µM (active),–
CSc1nsc(SC)c1C(=O)Nc1ccc(C)cc1,7.94 µM (active),–
N[C@@H](C(=O)O)c1ccc(C(=O)O)c(O)c1,–,-10.3% (inactive)
Cc1c(C(c2cccc([N+](=O)[O-])c2O)c2c(C)n(C)n(-c3ccccc3)c2=O)c(=O)n(-c2ccccc2)n1C,–,-21.7% (inactive)
N#Cc1cccc(-c2cc(NCc3cccnc3)ncn2)c1,2.51 µM (active),–
Nc1nc2c(c(=O)[nH]1)CN(c1ccc(S(N)(=O)=O)cc1)CN2,–,-4.97% [at 11.4 µM] (inactive)
Cc1ccc[n+](CC(=O)c2cc3ccccc3oc2=O)c1,–,-4.17% [at 2.29 µM] (inactive)
CCOC(=O)c1cnc(N(C)C)nc1SC(=N)N,–,-4.2% [at 11.4 µM] (inactive)
COc1ccccc1CNC(=O)CCN1C(=O)COc2ccc(C)cc21,11.2 µM (active),–
CN(C)c1ccc(-c2cc(N(C)Cc3ccco3)ncn2)cc1,12.6 µM (active),–
CN(C)C(=O)c1ccc(-c2nccc(NCc3cccs3)n2)cc1,25.1 µM (active),–
CC(C(=O)NCc1ccc2c(c1)OCO2)N1c2cccc3cccc(c23)S1(=O)=O (stereo unspecified),0.316 µM (active),–
NS(=O)(=O)c1ccc(NCc2cnc3ccccc3n2)cc1,–,-7.19% [at 11.4 µM] (inactive)
CCC(CC)C(=O)Nc1cccc(/C(C)=N\NC(=O)c2ccc(C)s2)c1,7.94 µM (active),–
Cc1cc2c(ncn2Cc2ccccc2)c([N+](=O)[O-])c1C,–,25% (inactive)
CCn1c2ccccc2c2cc(NC(=O)CSc3nnc(-c4ccc(OC)c(OC)c4)n3N)ccc21,1 µM (active),–
COc1ccc(-c2cc(-c3cc(F)ccc3O)[nH]n2)cc1OC,20 µM (active),–
COc1ccc(C(C(=O)NC2CCCCC2)N(C(=O)c2sc(C)nc2C)c2ccc(OC)cc2)cc1 (stereo unspecified),12.6 µM (active),–
CCCOc1ccccc1C1CC(=O)NC(C)=C1C(=O)OCC(C)C (stereo unspecified),28.2 µM (active),–
CC(C)c1ccc(NC(=O)N(CCc2nc3ccccc3[nH]2)C2CCCC2)cc1,–,-18.7% [at 2.29 µM] (inactive)
O=C(CCN1C(=O)c2ccccc2C1=O)NC(=S)Nc1cccc(Cl)c1,15.8 µM (active),–
COc1ccc2[nH]cc(CCNc3nc(-c4cccnc4)nc4ccccc34)c2c1,1.58 µM (active),–
COc1ccc(N2C(=O)CCC(C(=O)O)C2c2ccc(F)cc2)cc1 (stereo unspecified),–,3.77% (inactive)
COc1ccc(CCC(C)Nc2cccc(F)c2)cc1 (stereo unspecified),–,18.9% (inactive)

SMILES,AC50,"activity, negative = inhibition"
c1ccc(-c2nc3ccccn3c2NCc2ccc3c(c2)OCO3)cc1,0.501 µM (active),–
COc1ccc2c(c1)c(CC(=O)O)c(C)n2C(=O)c1ccccc1,–,5.91% (inactive)
COc1ccc(NC(=O)c2cc3n(n2)C(C(F)(F)F)CC(c2ccc4c(c2)OCO4)N3)cc1OC (stereo unspecified),–,-24.1% (inactive)
COCCNc1ncnc2ccc(-c3ccccc3C(F)(F)F)cc12,15.8 µM (active),–
CNC[C@H](O)[C@H](O)[C@H](O)[C@H](O)CO,–,-7.18% [at 25.6 µM] (inactive)
CCOC(=O)C1(S(=O)(=O)c2ccccc2)CCN(Cc2ccccc2)CC1,5.01 µM (active),–
CCCNC(=O)c1cc2c(C(F)(F)F)nn(C)c2s1,–,19.2% [at 2.29 µM] (inactive)
O=C(NCCCN1CCN(Cc2ccccc2)CC1)C1CCN(S(=O)(=O)N2CCCC2)CC1,–,-24.6% (inactive)
O=S(=O)(O)c1cc(N=Nc2cccc3ccccc23)c(O)c2ncccc12,–,-5.6% [at 11.4 µM] (inactive)
Cn1c(=O)c2c(ncn2CC(COCc2ccccc2Cl)OCc2ccccc2Cl)n(C)c1=O (stereo unspecified),7.94 µM (active),–
CC(=O)Nc1c(S(=O)(=O)c2ccccc2)c2nc3ccccc3nc2n1Cc1ccccc1,4.47 µM (active),–
O=C(N/N=C/c1cccnc1)c1ccc([N+](=O)[O-])cc1,–,-24.7% (inactive)
CCCC(=O)Nc1ccc2nc(SCC(=O)Nc3ccc(N4CCOCC4)c(Cl)c3)sc2c1,1.41 µM (active),–
C[N+](C)(C)c1cc2c(nn1)Nc1ccccc1S2,–,-5.56% [at 11.4 µM] (inactive)
N#Cc1cc2[nH]c(=O)c(=O)[nH]c2cc1[N+](=O)[O-],–,-23% (inactive)
Cc1ccc(C(=O)O)cc1N1C(=O)c2cccc3cc(Br)cc(c23)C1=O,–,19.6% [at 2.29 µM] (inactive)
Cc1cccc(C)c1NC(=O)COc1cccc(/C=N/NC(=O)C(=O)NCc2ccccc2)c1,–,-17.9% (inactive)
O=C(CSc1nnnn1C1CCCC1)Nc1ccc(F)cc1,14.1 µM (active),–
Cc1ccc(OC(=O)c2ccc(N3CCOCC3)c([N+](=O)[O-])c2)cc1,–,19.3% (inactive)
C[N+](C)(C)CCOC(N)=O,inactive,–
O=C(c1ccc(S(=O)(=O)N2CCCCCC2)cc1)N1CCC(CN2C(=O)c3cccc4cccc(c34)C2=O)CC1,–,-12.4% (inactive)
O=C(O)CN1CCN(Cc2ccccc2)C1=O,–,11.6% (inactive)
O=P(O)(CCc1ccccc1)C(O)c1ccccc1 (stereo unspecified),–,2.84% [at 11.4 µM] (inactive)
COc1ccc(/C=C/C(=O)Nc2nc(C)cc(C)n2)cc1OC,–,2.05% [at 2.29 µM] (inactive)

SMILES,AC50,"activity, negative = inhibition"
CCOC(=O)C1CCCN(C(=O)CCCOc2cc(=O)n(C)c3ccccc23)C1 (stereo unspecified),3.98 µM (active),–
Cn1cccc1C(=O)C(=O)Nc1cccc(Cl)c1Cl,–,-26.2% (inactive)
Cc1cc(C=O)c(C)n1-c1ccc(NC2CCCC2)c([N+](=O)[O-])c1,4.47 µM (active),–
CC(O)CN(CCC(N)=O)CCC(N)=O (stereo unspecified),–,2.63% (inactive)
Cc1c(NC(=O)C2CCN(S(=O)(=O)c3ccc(Cl)cc3)CC2)c(=O)n(-c2ccccc2)n1C,7.94 µM (active),–
CCn1c(SCC(=O)NC(=O)NCc2ccco2)nnc1-c1cccs1,1.26 µM (active),–
O=C(NNC(=O)c1cc(-c2ccc(Cl)c(Cl)c2)nc2ccccc12)Nc1ccccc1,–,-6.22% [at 2.29 µM] (inactive)
Cc1ccc(-n2c(-c3cc(C)n(C)n3)n[nH]c2=S)cc1,14.1 µM (active),–
O=C1CSC(c2ccccc2F)N1c1cc(Cl)ccc1O (stereo unspecified),25.1 µM (active),–
COc1ccc(-n2c(=S)[nH]c3cc(C(=O)NCCCN4CCCC4=O)ccc3c2=O)cc1,–,-2.66% (inactive)
NC1=NC2(CCCCCC2)n2c(nc3ccccc32)N1,–,-12.8% (inactive)
CCC(=O)N[C@@H]1CCc2cccc(OC)c2C1,–,-19% (inactive)
Cc1cccc(CNc2ncnc3ccc(-c4cccnc4)cc23)c1,1 µM (active),–
COc1ccc(N(CC(=O)N/N=C/c2cccs2)S(=O)(=O)c2ccc(OC)c(OC)c2)cc1,1.12 µM (active),–
Cc1c(N(C)CS(=O)(=O)O)c(=O)n(-c2ccccc2)n1C,inactive,–
COc1cc(/C=N/Nc2snc(SC)c2C#N)cc(OC)c1OC,7.94 µM (active),–
CCn1cc(C(=O)O)c(=O)c2cc(F)c(N3CCN[C@@H](C)C3)c(F)c21,inactive,–
O=c1c[n+](CCCC[n+]2cc(=O)o[nH]2)[nH]o1,–,-11.2% [at 11.4 µM] (inactive)
COc1cccc(Cn2c(=O)cnc3cnc(Oc4cccc(Cl)c4)nc32)c1,5.01 µM (active),–
CCOc1ccc(-n2c(SCC(=O)Nc3ccccc3C)n[nH]c2=O)cc1,12.6 µM (active),–
CCOC(=O)CCN1C(=O)[C@H]2[C@H]3[C@H](O)[C@H](O)C/C(=N/OCC(C)C)[C@@H]3CC[C@@H]2C1=O,–,-27.7% [at 11.4 µM] (inactive)
CS(=O)(=O)N1CCC[C@@]2(CCN(c3ccccc3)C2)C1,12.6 µM (active),–
CCCCn1c(SCC(N)=O)nc2ccc(N3CCOCC3)cc2c1=O,10 µM (active),–
CNc1c2c(nn1C)CCCC2,–,2.07% (inactive)
